SARS PLP yeast: inhibitors of SARS-CoV papain-like protease in yeast; AID 485353; Potency, µM (titrated, usually from 32.9 µM), most hits filed as activators; 330,000 compounds, 0.19% hits; S. cerevisiae expressing SARS-CoV PLpro, growth rescue; calls by dose curve; note: nearly all actives have a fitted effect of over 55% in size
AmpC no deterg: blocks E. coli AmpC beta-lactamase in detergent-free assay | AmpC nitrocefin hydrolysis, absorbance 480 nm, 0.0001% Triton | Potency, µM (series often up to 57.1 µM), most hits filed as inhibitors | P00811 | 330,000 compounds, 0.52% hits; note: nearly all actives have a fitted effect of over 20% in size
Target sequence (P00811 whole entry, looked up): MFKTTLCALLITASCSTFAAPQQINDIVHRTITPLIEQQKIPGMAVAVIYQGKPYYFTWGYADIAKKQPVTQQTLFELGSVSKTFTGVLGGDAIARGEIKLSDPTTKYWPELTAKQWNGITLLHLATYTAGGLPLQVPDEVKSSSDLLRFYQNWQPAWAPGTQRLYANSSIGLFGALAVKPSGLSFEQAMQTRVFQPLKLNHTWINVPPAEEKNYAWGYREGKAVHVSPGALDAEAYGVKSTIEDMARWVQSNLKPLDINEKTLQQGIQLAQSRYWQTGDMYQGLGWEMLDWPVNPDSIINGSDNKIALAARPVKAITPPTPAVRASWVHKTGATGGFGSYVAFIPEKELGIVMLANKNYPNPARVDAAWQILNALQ
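AmpC (5.3 nM in the dispensed reagent) in 20 mM phosphate pH 7.0 with 0.01% (detergent screen) or 0.0001% Triton X-100 was preincubated with compounds for 15 min at room temperature. Nitrocefin was then added from an 800 uM solution, and hydrolysis was followed at 480 nm.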
Pf growth 96h: P. falciparum growth inhibition at 96 hour, primary screen for plastid delayed-death inhibitors. P. falciparum luciferase reporter growth, 96 h. Potency, µM (highest dose often 28.7 µM), actives largely listed as inhibitors. 320,000 compounds, 6.9% hits. AID 504834
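Compounds incubated with erythrocytes infected by luciferase-expressing P. falciparum (2% hematocrit, 0.05% parasitemia final) for 96 hours, 37 C in 5% CO2. Growth inhibition scored as decreased luciferase luminescence.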
Sm TGR inh: inhibitors of Schistosoma mansoni thioredoxin glutathione reductase; Q962Y6; purified TGR, DTNB reduction, TNB absorbance 405 nm; Potency, µM (titrated, usually from 114 µM), most hits filed as inhibitors; 360,000 compounds, 3% hits; note: nearly all actives have a fitted effect of over 60% in size
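TGR 20 nM + NADPH 100 uM (dispensed conc.), cpd preinc 15 min RT; start with NADPH (500 uM addition) then DTNB (15 mM addition). Kinetic TNB absorbance, 405 nm filter. Four-parameter Hill fit across titration.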
Pf growth 48h: P. falciparum growth inhibition at 48 hours (one generation). P. falciparum luciferase growth in erythrocytes, 48 h. Potency, µM (top dose mostly 28.7 µM), hits mostly inhibitors. 310,000 compounds, 5.9% hits. AID 504832
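Luminescence readout; reporter = integrated firefly luciferase in P. falciparum. RBC culture at 2% hematocrit, 0.1% parasitemia final, 37 C/5% CO2; decreased signal taken as growth inhibition.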
AmpC detergent: inhibitors of E. coli AmpC beta-lactamase with detergent; P00811; AmpC hydrolysis of nitrocefin, absorbance 480 nm, 0.01% Triton; Potency, µM (doses to about 114 µM), most hits filed as inhibitors; 370,000 compounds, 0.041% hits; note: nearly all actives have a fitted effect of over 25% in size
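AmpC (5.3 nM in the dispensed reagent) in 20 mM phosphate pH 7.0 with 0.01% (detergent screen) or 0.0001% Triton X-100 was preincubated with compounds for 15 min at room temperature. Nitrocefin was then added from an 800 uM solution, and hydrolysis was followed at 480 nm.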
Of the large screens only hits and unclear results are named; the others gave an inactive call. Hits are enriched below; roughly 12% of the tested compounds scored in any of these assays. Unless noted, calls come from the whole dose curve; as a rule, active = well fitted curve in the direction sought with a large enough effect; inconclusive = small, poorly fitted or top-dose-only effect, or another doubt; inactive = no such curve, though single readings can be large; an effect the other way counts as inactive or inconclusive.

C=CCNC(=O)CC1C(=O)NCCN1Cc1c(F)cccc1Cl (centres undefined)	Pf growth 96h inconclusive
COC(=O)C(Cc1ccc(O)cc1)NC(=O)NC12CC3CC(CC(C3)C1)C2 (centres undefined)	none
Cc1cc(C(=O)N/N=C/c2cccc3ccccc23)c(C)o1	Pf growth 96h inconclusive
O=C(O)c1cc(O)c(O)c(O)c1	Pf growth 96h 8.49µM, Pf growth 48h inconclusive (no result: SARS PLP yeast, AmpC no deterg, Sm TGR inh, AmpC detergent)
O=C(Nc1ccc(Cl)cc1)OCc1cn(-c2ccccc2)nn1	AmpC detergent inconclusive
COc1ccc(S(=O)(=O)Nc2ccc(S(=O)(=O)Nc3nccs3)cc2)cc1	Pf growth 48h 5.2µM
Cc1ccc(-c2csc3nc(CN(C)Cc4ccccc4)[nH]c(=O)c23)cc1	Pf growth 96h 4.1µM, Pf growth 48h 12µM
O=C(NCc1cccc(Cl)c1)c1cnc(N2CCCCC2)c2ccccc12	none (no result: SARS PLP yeast, AmpC no deterg, Pf growth 96h, Pf growth 48h)
O=C(COc1ccc(Br)cc1Cl)NC1CCN(Cc2ccccc2)CC1	Pf growth 96h 12µM, Pf growth 48h inconclusive
CCOc1ccc(CCNC(=O)Cn2nnc(-c3ccc(C(F)(F)F)cc3)n2)cc1OCC	none (no result: SARS PLP yeast, AmpC no deterg, Pf growth 96h, Pf growth 48h)
Cc1ccc(S(=O)(=O)Nc2nccs2)cc1[N+](=O)[O-]	Pf growth 96h inconclusive
Cc1ccc(NC(=O)Cn2c(=O)n(Cc3ccccc3)c(=O)c3c2c2cc(C)ccc2n3C)cc1	none (no result: SARS PLP yeast, AmpC no deterg, Pf growth 96h, Pf growth 48h)
COc1ccc(C2c3[nH]c4ccccc4c3C[C@H]3C(=O)N(c4ccccc4C(=O)N4CCC(C(=O)O)CC4)C(=O)N23)cc1 (some centres undefined)	Pf growth 96h inconclusive, Pf growth 48h 12µM
CCOc1ccccc1CN1CCNC(=O)C1CC(=O)NCc1cc(C)n(C)n1 (centres undefined)	Pf growth 96h 2.1µM, Sm TGR inh inconclusive
Cc1ccc2nc(-c3cccc(-c4cccc(Cl)c4)c3)c(NCc3ccccc3)n2c1	Pf growth 96h 10µM, Pf growth 48h 7.4µM, AmpC detergent inconclusive
O=S(=O)(Nc1ccc(-n2cnnn2)cc1)c1cccs1	none
COc1cc(/C=N/NC(=O)c2ccoc2C)cc(OC)c1O	Pf growth 96h 2.6µM
Cc1ccc(NC2=CC(=O)C(=O)c3ccccc32)cc1	Pf growth 96h 0.83µM, Pf growth 48h 0.52µM
CCN(CC)C(C)C(=O)c1ccccc1 (centres undefined)	none (no result: SARS PLP yeast, AmpC no deterg, Sm TGR inh, AmpC detergent)
Cn1c(SCC(=O)N2CCCc3ccccc32)nnc1-c1c[nH]c2ccccc12	Pf growth 48h 13µM
CC(=O)Cc1cc(O)c2ccccc2c1OC(=O)c1ccc(Br)cc1	Pf growth 96h 5.9µM, Pf growth 48h 2.9µM
Cc1cccc(C(=O)NCc2nnc(SCC(=O)NC3CCCC3)n2C)c1	none
CCC(Cn1nnc2ccccc2c1=O)NC(=O)Nc1ccc(C)c(C)c1 (centres undefined)	none (no result: SARS PLP yeast, AmpC no deterg, Pf growth 96h, Pf growth 48h)
CC1=CC(=Nc2c(C)n(C)n(-c3ccccc3)c2=O)C=C(C)C1=O	Pf growth 96h inconclusive, Sm TGR inh 50.1µM
Cc1c(C(=O)N(C)C)sc2c1c(=O)n(-c1ccc(Cl)cc1)c(=O)n2CC(=O)C(C)(C)C	none (no result: SARS PLP yeast, AmpC no deterg, Pf growth 96h, Pf growth 48h)
COCCCN=C1NN=C(c2cc(C)n(Cc3ccco3)c2C)CS1	none
CCCc1cc(=O)oc2c3c(cc(OCC(=O)NCc4ccccn4)c12)OC(C)(C)CC3	Pf growth 96h 15µM, Pf growth 48h 12µM
CCCN(c1ccc(C(C)C)cc1)S(=O)(=O)c1ccc2c(c1)oc(=O)n2CC(=O)OCC	none (no result: SARS PLP yeast, AmpC no deterg, Pf growth 96h, Pf growth 48h)
COCCCNc1ncnc2c1cnn2-c1ccc(F)cc1	none (no result: SARS PLP yeast, AmpC no deterg, Pf growth 96h, Pf growth 48h)
COc1ccc(/C=N\NC(=O)c2ccccc2F)cc1COc1ccc(F)cc1F	Pf growth 96h inconclusive, Pf growth 48h inconclusive
CCOC(=O)c1c(NC(C)=O)sc2c(OC)c(Br)ccc12	Sm TGR inh inconclusive (no result: Pf growth 96h)
CC(=O)c1ccc(N2CCN(C(=O)NCc3noc4ccc(C)cc34)CC2)cc1	none (no result: SARS PLP yeast, AmpC no deterg, Pf growth 96h, Pf growth 48h)
O=C(CSc1ccc(-c2cccnc2)nn1)Nc1ccccc1F	none
COc1ccc(C(=O)C[n+]2cn(C(F)F)c3ccccc32)c(F)c1	Sm TGR inh 10µM
Cn1c(CNC(=O)CNC(=O)c2ccc(F)cc2)cc(=O)n(C)c1=O	SARS PLP yeast inconclusive, Pf growth 96h inconclusive
Cc1nn(-c2ccccc2)c2c1P(=O)(O)/C(=C1\N(C)c3ccccc3C1(C)C)C=N2	Pf growth 96h 8.3µM, Pf growth 48h 2.1µM
O=C(NC1CC(=O)N(c2ccc(F)cc2)C1)c1ccc2c(c1)OCO2 (centres undefined)	none (no result: SARS PLP yeast, AmpC no deterg, Pf growth 96h, Pf growth 48h)
C/C(=N/NC(=O)CNS(=O)(=O)c1ccccc1)c1ccc(Br)cc1	Pf growth 96h 13µM, Pf growth 48h inconclusive
CC(=O)N1N=C(c2ccccc2)OC1c1ccc([N+](=O)[O-])s1 (centres undefined)	Pf growth 96h inconclusive, Sm TGR inh 32µM
CCOCCCn1c(SCC(=O)Nc2cc(C(C)(C)C)nn2-c2ccccc2)nc2ccccc2c1=O	Pf growth 96h inconclusive, Pf growth 48h 13µM
CC(C)CN(CCCNC(=O)c1cn(C)c2ccc(S(=O)(=O)N(C)C3CCCCC3)cc2c1=O)CC(C)C	none (no result: SARS PLP yeast, AmpC no deterg, Pf growth 96h, Pf growth 48h)
CCCCOc1ccc(C(=O)NCC(=O)N2CCN(C(=O)c3ccco3)CC2)cc1	Pf growth 96h inconclusive, Pf growth 48h inconclusive
CC1=C(c2ccc(C)cc2)S(=O)(=O)NC1=NCCCN1CCN(c2ccccc2F)CC1	none (no result: SARS PLP yeast, AmpC no deterg, Pf growth 96h, Pf growth 48h)
COC(=O)COc1ccc2c(c1)O/C(=C\c1ccco1)C2=O	Sm TGR inh 18µM
CC1CCCC(NC(=O)NC(=O)COC(=O)c2ccc(O)cc2O)C1C (centres undefined)	Pf growth 96h inconclusive, Pf growth 48h 7.4µM
CCOC(=O)Cc1ccc(NC(=O)N2CCOc3ccc(C)cc32)cc1	none (no result: SARS PLP yeast, AmpC no deterg, Pf growth 96h, Pf growth 48h)
CCn1cc(C(=O)O)c(=O)c2cc(F)c(N3CCNCC3)cc21	Pf growth 96h 1.6µM, Pf growth 48h inconclusive
COc1cc(C2C3=C(Nc4nc(N)[nH]c(=O)c42)c2ccccc2C3=O)ccc1O (centres undefined)	Pf growth 96h inconclusive, Sm TGR inh inconclusive, Pf growth 48h inconclusive
Cc1ccc(OCC(=O)Nc2ccc(S(=O)(=O)N(C)C3CCN(C)CC3)cc2)c(C)c1	Pf growth 96h inconclusive, Pf growth 48h 12µM
